Source: the supplement of paper PMC4954754
± gives the uncertainty stated by the source.

test system: HEK293T-Rex XBP1-RLuc; assay: XBP1-RLuc splicing reporter activation, triplicate, relative to 500 nM thapsigargin (% of thapsigargin); higher = stronger IRE1/XBP1s reporter activation; details: 6.8 µM; 18 h; screen: confirmation
Experimental: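 HEK293T-Rex cells stably expressing the ERSE-firefly luciferase (BiP promoter, ATF6-preferring) or XBP1-splicing Renilla luciferase (IRE1/XBP1s) reporter, 1536-well plates, compound at 6.8 µM for 18 hr at 37 °C; luminescence read […] and expressed as % activation = 100*(compound - median DMSO)/(median 500 nM thapsigargin - median DMSO). Primary screen was single-pass; confirmation screen in triplicate (mean ± SD).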

Structure (SMILES)	XBP1-RLuc splicing reporter activation
Cc1ccc(O)c(N/C=C/C(=O)c2ccc(F)cc2)c1	10.3 ± 7.9
Cc1ccc(C(=O)Nc2sc3c(c2C#N)CCC3)cc1	4.62 ± 0.97
CCCNC(=O)c1ccc2nc(-c3ccc4[nH]ccc4c3)sc2c1	-0.994 ± 0.65
Oc1ccc(/C=N/Nc2cccc(Cl)n2)c(O)c1	10.9 ± 0.95
Cc1ccc(O)c(NC(=O)CCc2ccccc2)c1	17.5 ± 1.9
COc1ccccc1/C=C/C(=O)Nc1ccc(Cl)cn1	-1.93 ± 1.5
CCOc1ccc2nc(NC(=O)c3ccn(C)n3)sc2c1	-1.23 ± 2
CCN(CC)c1ccc(NC(=O)c2cccc(OC)c2)cc1	0.922 ± 1.9
O=C(N/N=C/c1ccc(O)c(O)c1)c1cccc(Cl)c1	6.18 ± 0.63
Oc1ccc(/C=N/Nc2cccc3cccnc23)c(O)c1	26 ± 1.3
O=C1NC(=Nc2ccc(F)cc2)S/C1=C\c1ccc(O)c(O)c1	17.4 ± 1.8
O=c1[nH]c(/C=C2\C=Nc3ccccc32)c(O)n1-c1ccc(Cl)cc1	43.1 ± 3.6
C/C(=N\NC(=O)c1n[nH]c2c1CCCC2)c1ccc(Br)cc1	2.87 ± 0.99
Cc1ccc2nc(/C(C#N)=C\c3cc(Cl)cc4c3OCOC4)[nH]c2c1	12.1 ± 2.3
C=CCNC(=O)c1cc(-c2ccccc2)on1	5.5 ± 0.76
Nc1ccc2nc(/C=C/c3ccccc3)[nH]c2c1	13.7 ± 0.35
Cn1c(-c2cccc(Cl)c2)cnc1NC(=O)c1ccccc1	2.86 ± 0.72
Oc1ccccc1/C=N\Nc1nc2ccccc2o1	19.1 ± 1.9
Cc1nc(-c2coc3c(O)c(O)ccc3c2=O)cs1	7.82 ± 0.28
CCOc1cc(/C=C2/NC(=O)N(Cc3ccc(F)cc3)C2=O)ccc1O	33.6 ± 2.1

Structure (SMILES)	XBP1-RLuc splicing reporter activation
Cc1ccc(O)c(NC(=O)c2cc(-c3cccnc3)on2)c1	19.8 ± 0.85
COc1ccccc1-c1cnnc(N/N=C/c2c[nH]c3ccccc23)n1	8 ± 0.78
CCCCCOc1ccc(N/C(N)=N/c2nc(C)cc(C)n2)cc1	159 ± 6.3
CN(C)c1ccc(-c2nc3ccc(N)cc3[nH]2)cc1	13.4 ± 0.35
COc1ccc(NC(=O)/C(Cl)=C\c2ccccc2)cc1	-0.467 ± 2.4
N#C/C(=C\c1ccc(O)c(O)c1)c1nc2ccccc2[nH]1	12.6 ± 0.2
COc1cccc(-c2nc3ccc(N)cc3[nH]2)c1	9.9 ± 1.3
CC(=O)Nc1ccc2nc(-c3ccc(OC(C)=O)cc3)sc2c1	21.7 ± 1
O=C(/C=C/c1ccco1)Nc1ccccn1	0.777 ± 0.52
Nc1c(C(=O)Nc2ccccc2)sc2nc3c(cc12)CCCCC3	12.6 ± 4.7
Cc1ccc(C)c(/C=N/Nc2nncc3ccccc23)c1	5.57 ± 0.69
COc1cc(/C=C/c2ccc(O)c(OC)c2)ccc1O	31.8 ± 2.2
CCc1cc2c(=O)c(-c3ccc4c(c3)OCCO4)coc2cc1OC	12.2 ± 0.77
O=C(Nc1ccc(O)cc1)c1c(O)c2c([nH]c1=O)CCCC2	19 ± 0.94
C=CCNC(=O)c1cc(-c2cccs2)on1	7.78 ± 0.96
Oc1ccc(-c2cnc3c(Nc4ccc5[nH]ccc5c4)nccn23)cc1	39.2 ± 1.5
O=C(NCCc1ccc(O)cc1)c1ccc2nc(-c3csc4ccccc34)sc2c1	18.8 ± 1.8
Oc1ccc(-c2csc3nc(-c4ccccc4)nn23)c(O)c1	15.3 ± 1.7
COC(=O)c1ccc(C(=O)Nc2ccccc2N)cc1	9.29 ± 0.17
Cc1ccc(O)c(NC(=O)c2cc(-c3ccc(F)cc3)on2)c1	15.9 ± 0.37
